Consider nine compounds from PubChem BioAssay (NCI).

Experiment [1] is described as follows: NCI Yeast Anticancer Drug Screen. Data for the rad50 strain (AID 155).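 Also: 0% = growth of vehicle-only cultures of the same strain.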 The settings on record: S. cerevisiae rad50 strain growth inhibition, hits give high values. In short, it runs like this:
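Yeast carrying a defined DNA repair defect were exposed to test compounds, and growth was compared with vehicle-treated controls to give percent inhibition.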

Experiment [2] can be described thus: NCI Yeast Anticancer Drug Screen. Data for the mec2-1 strain (AID 157). To be noted: S. cerevisiae mec2-1 strain, hits give high values. In short, it runs like this:
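Growth inhibition is read against vehicle-treated controls after compound exposure of the mec2-1 yeast strain, which is defective in DNA damage repair or cell cycle control.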

The nature of experiment [3]: NCI Yeast Anticancer Drug Screen. Data for the sgs1 mgt1 strain (AID 161).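 Also: 0% = growth of cultures given vehicle only.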 The settings on record: S. cerevisiae sgs1 mgt1 strain, hits give high values. The method, boiled down:
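This yeast growth screen uses a strain with defined DNA-repair lesions; compound-treated growth is compared with vehicle-treated growth.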

A short description of experiment [4]: NCI Yeast Anticancer Drug Screen. Data for the cln2 rad14 strain (AID 165).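 Also: 0% = growth equal to vehicle treated cultures.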 The settings on record: S. cerevisiae cln2 rad14 strain, hits give high values. The method, boiled down: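 Growth inhibition, relative to vehicle-treated controls, is the read-out. The test organism is a yeast strain with defined genetic alterations, cln2 rad14.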
Experiment [5] is described as follows: NCI Yeast Anticancer Drug Screen. Data for the bub3 strain (AID 167). The settings on record: S. cerevisiae bub3 mutant strain, hits give high values. In short, it runs like this: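 Compounds were applied to a genetically altered yeast strain carrying a cell-cycle control defect. Growth inhibition was scored against vehicle-treated controls.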
Experiment [6] in a line: NCI Yeast Anticancer Drug Screen. Data for the mlh1 rad18 strain (AID 175). To be noted: S. cerevisiae mlh1 rad18 strain growth inhibition, hits give high values. The method, boiled down: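 Cells of a genetically altered yeast strain, deficient in DNA damage repair, were treated with compound. Their growth was then compared with that of vehicle-treated cultures to give inhibition.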

[7] abbreviates: at 5.0 µM (retest, dose inferred, filed as 0.5).
Setting [8] is: at 50.0 µM (retest, dose inferred, filed as 5.0).

Molecules are shown by their SMILES. About 79,000 compounds went through this panel and 15% of them were active in at least one assay; those are over-represented in the sample as a whole. Unmarked numbers belong to inactive results. Calls of active or inactive are those of the source. Rule as the data show it: active = growth inhibition above about 70%; inactive = the rest.

Take `Cn1cc(NC(=O)c2cc(NC(=O)CCCCCCCC(=O)Nc3cc(C(=O)Nc4cc(C(=O)NCCC(=N)N)n(C)c4)n(C)c3)cn2C)cc1C(=O)NCCC(=N)N`: the growth inhibition is 82% (active) in experiment [1] (setting [7]); 96% (active) in experiment [1] (setting [8]); 86.8% (active) in experiment [1] (at 50.0 µM); 84% (active) in experiment [2] (setting [7]); 98% (active) in experiment [2] (setting [8]); 89.8% (active) in experiment [2] (at 50.0 µM). Also, the growth inhibition in experiment [3] (setting [7]) was 73% (active); in experiment [3] (setting [8]) it was 98% (active); in experiment [3] (at 50.0 µM), 90.2% (active); in experiment [4] (setting [7]), 28%; in experiment [4] (setting [8]), 91% (active); in experiment [4] (at 50.0 µM), 82% (active). In addition, the growth inhibition in experiment [5] (setting [7]) is 88% (active); in experiment [5] (setting [8]) it was 98% (active); in experiment [5] (at 50.0 µM) it was 88.2% (active); in experiment [6] (setting [7]), 85% (active); in experiment [6] (setting [8]), 98% (active); in experiment [6] (at 50.0 µM) it was 88.8% (active).
As to `CCCCCCCC1SCC(=O)N1c1nncs1` (configuration not stated), the growth inhibition in experiment [1] (setting [7]) was -11%; in experiment [1] (setting [8]), 96% (active); in experiment [1] (at 50.0 µM) it was -10.8%; in experiment [2] (setting [7]), 0%; in experiment [2] (setting [8]) it was 65%; in experiment [2] (at 50.0 µM) it was -20.4%. In addition, the growth inhibition in experiment [3] (setting [7]) is 0%; in experiment [3] (setting [8]), 95% (active); in experiment [3] (at 50.0 µM) it was 1.45%; in experiment [4] (setting [7]), -5%; in experiment [4] (setting [8]), 80% (active); in experiment [4] (at 50.0 µM), 3.1%. Further, the growth inhibition was 19% in experiment [5] (setting [7]); 95% (active) in experiment [5] (setting [8]); 2.9% in experiment [5] (at 50.0 µM); -10% in experiment [6] (setting [7]); 73% (active) in experiment [6] (setting [8]); 5.7% in experiment [6] (at 50.0 µM).
For the compound `Cc1ccc(S(=O)(=O)n2c3c(c4ccccc42)CCN2C(=O)C(S(=O)(=O)c4ccccc4)=CCC32)cc1` (configuration not stated), the growth inhibition in experiment [1] (setting [7]) is 65%; in experiment [1] (setting [8]), 97% (active); in experiment [1] (at 50.0 µM), 94.6% (active); in experiment [2] (setting [7]), 71% (active); in experiment [2] (setting [8]) it was 98% (active); in experiment [2] (at 50.0 µM), 95.7% (active). In addition, the growth inhibition was 74% (active) in experiment [3] (setting [7]); 98% (active) in experiment [3] (setting [8]); 97.5% (active) in experiment [3] (at 50.0 µM); 71% (active) in experiment [4] (setting [7]); 98% (active) in experiment [4] (setting [8]); 97.9% (active) in experiment [4] (at 50.0 µM). Also, the growth inhibition in experiment [5] (setting [7]) is 29%; in experiment [5] (setting [8]), 97% (active); in experiment [5] (at 50.0 µM), 97.5% (active); in experiment [6] (setting [7]) it was 78% (active); in experiment [6] (setting [8]), 97% (active); in experiment [6] (at 50.0 µM) it was 95.8% (active).
Take `C1CCC(OC2CCCCO2)OC1` (configuration not stated): the growth inhibition in experiment [1] (setting [7]) was -2%; in experiment [1] (setting [8]) it was 76% (active); in experiment [1] (at 50.0 µM), 70.3% (active); in experiment [2] (setting [7]), -22%; in experiment [2] (setting [8]), 36%; in experiment [2] (at 50.0 µM) it was 21.2%. The growth inhibition was -11% in experiment [3] (setting [7]); 56% in experiment [3] (setting [8]); 62.1% in experiment [3] (at 50.0 µM); -2% in experiment [4] (setting [7]); 66% in experiment [4] (setting [8]); 65.2% in experiment [4] (at 50.0 µM). Besides, the growth inhibition was -8% in experiment [5] (setting [7]); 71% (active) in experiment [5] (setting [8]); 77.3% (active) in experiment [5] (at 50.0 µM); -9% in experiment [6] (setting [7]); 92% (active) in experiment [6] (setting [8]); 66% in experiment [6] (at 50.0 µM).
For `CC1=C(C(=O)Nc2ccccc2)C(c2cccc([N+](=O)[O-])c2)C(C(=O)Nc2ccccc2)=C(C)N1`, the growth inhibition in experiment [1] (setting [7]) was 4%; in experiment [1] (setting [8]) it was 30%; in experiment [1] (at 50.0 µM), -7.95%; in experiment [2] (setting [7]), 1%; in experiment [2] (setting [8]), 63%; in experiment [2] (at 50.0 µM) it was 26.1%. The growth inhibition was 4% in experiment [3] (setting [7]); 30% in experiment [3] (setting [8]); 19.1% in experiment [3] (at 50.0 µM); -2% in experiment [4] (setting [7]); 24% in experiment [4] (setting [8]); 4.75% in experiment [4] (at 50.0 µM). Moreover, the growth inhibition was 6% in experiment [5] (setting [7]); 75% (active) in experiment [5] (setting [8]); 35.4% in experiment [5] (at 50.0 µM); -7% in experiment [6] (setting [7]); 24% in experiment [6] (setting [8]); 18.9% in experiment [6] (at 50.0 µM).
Regarding `CC([N+](=O)[O-])C1(O)C(=O)c2cccc3cccc1c23` (configuration not stated), the growth inhibition in experiment [1] (setting [7]) is -7%; in experiment [1] (setting [8]), 55%; in experiment [1] (at 50.0 µM) it was 64.2%; in experiment [2] (setting [7]), 0%; in experiment [2] (setting [8]) it was 100% (active); in experiment [2] (at 50.0 µM), 58.5%. Also, the growth inhibition was 11% in experiment [3] (setting [7]); 96% (active) in experiment [3] (setting [8]); 42.2% in experiment [3] (at 50.0 µM); 4% in experiment [4] (setting [7]); 42% in experiment [4] (setting [8]); 76.7% (active) in experiment [4] (at 50.0 µM). The growth inhibition in experiment [5] (setting [7]) was 14%; in experiment [5] (setting [8]) it was 91% (active); in experiment [5] (at 50.0 µM), 68.8%; in experiment [6] (setting [7]), 26%; in experiment [6] (setting [8]) it was 86% (active); in experiment [6] (at 50.0 µM) it was 74.5% (active).
On to `O=C(CSC1=NNC2(C(=O)N1)c1ccccc1-c1ccccc12)NC(=S)Nc1ccccc1`, for which the growth inhibition in experiment [1] (setting [7]) was -3%; in experiment [1] (setting [8]), 95% (active); in experiment [1] (at 50.0 µM), 96.2% (active); in experiment [2] (setting [7]), -15%; in experiment [2] (setting [8]), 90% (active); in experiment [2] (at 50.0 µM), 97% (active). Moreover, the growth inhibition in experiment [3] (setting [7]) was -7%; in experiment [3] (setting [8]), 96% (active); in experiment [3] (at 50.0 µM) it was 98% (active); in experiment [4] (setting [7]) it was -8%; in experiment [4] (setting [8]), 86% (active); in experiment [4] (at 50.0 µM), 96.4% (active). Also, the growth inhibition is -16% in experiment [5] (setting [7]); 94% (active) in experiment [5] (setting [8]); 97.5% (active) in experiment [5] (at 50.0 µM); -24% in experiment [6] (setting [7]); 95% (active) in experiment [6] (setting [8]); 97% (active) in experiment [6] (at 50.0 µM).
As to `OC[P+](CO)(CO)C12CC3CC(CC(C3)C1)C2`, the growth inhibition in experiment [1] (setting [7]) was 12%; in experiment [1] (setting [8]) it was 13%; in experiment [1] (at 50.0 µM), 48.5%; in experiment [2] (setting [7]), 8%; in experiment [2] (setting [8]) it was 11%; in experiment [2] (at 50.0 µM) it was 71.1% (active). The growth inhibition in experiment [3] (setting [7]) was 35%; in experiment [3] (setting [8]) it was 49%; in experiment [3] (at 50.0 µM) it was 69.8%; in experiment [4] (setting [7]) it was 18%; in experiment [4] (setting [8]), 30%; in experiment [4] (at 50.0 µM) it was 67.8%. Further, the growth inhibition in experiment [5] (setting [7]) is 5%; in experiment [5] (setting [8]) it was 40%; in experiment [5] (at 50.0 µM), 78% (active); in experiment [6] (setting [7]), 11%; in experiment [6] (setting [8]) it was 25%; in experiment [6] (at 50.0 µM) it was 89% (active).
As to `c1ccc(/C(=N\Nc2nc3ccccc3s2)c2ccccn2)cc1`, the growth inhibition in experiment [1] (setting [7]) is 0%; in experiment [1] (setting [8]), 88% (active); in experiment [1] (at 50.0 µM), 71.7% (active); in experiment [2] (setting [7]), 9%; in experiment [2] (setting [8]), 79% (active); in experiment [2] (at 50.0 µM) it was 73.5% (active). The growth inhibition in experiment [3] (setting [7]) was -6%; in experiment [3] (setting [8]), 90% (active); in experiment [3] (at 50.0 µM) it was 75.4% (active); in experiment [4] (setting [7]), -17%; in experiment [4] (setting [8]) it was 75% (active); in experiment [4] (at 50.0 µM) it was 79.7% (active). Moreover, the growth inhibition in experiment [5] (setting [7]) was -6%; in experiment [5] (setting [8]) it was 87% (active); in experiment [5] (at 50.0 µM), 78.7% (active); in experiment [6] (setting [7]) it was 11%; in experiment [6] (setting [8]), 89% (active); in experiment [6] (at 50.0 µM) it was 81.3% (active).
